Test results published in PubChem BioAssay (NCATS).
Results filed as inconclusive are left out. Where a call stands in place of a potency, no number is given. Calls of active or inactive are those of the source. The call rests on the fitted dose curve; in most records, active means well fitted cell-killing curve with a large enough effect; inconclusive means small, poorly fitted or top-dose-only effect; inactive means flat fitted curve, though single readings scatter.

Assay: Cell Viability - LYMP1-002 - Assay at 40 hr (AID 994); further: nearly all actives have a fitted effect of over 60% in size
Conditions: LYMP1-002 lymphoblastoid cell viability; series mostly up to 92.2 µM
Source text: NIH Chemical Genomics Center [NCGC]
NIH Molecular Libraries Screening Centers Network [MLSCN]
National Institutes of Environmental Health Sciences [NIEHS]
National Toxicology Program [NTP]
We have developed a 1536-well cell-based assay for quantitative high throughput screening (qHTS) against a number of cell lines to determine in vitro cytotoxicity of small molecules. This particular assay uses a human lymphoblastoid cell line (LYMP1-002) purchased from Coriell Institute for Medical Research.
NCGC Assay Protocol Summary:
The CellTiter-Glo luminescent cell viability assay (Promega) is a homogeneous method to measure the number of viable cells in culture. The end point readout of this assay is based on quantitation of intracellular ATP, an indicator of metabolic activity, using the luciferase reaction. Luciferase catalyzes the oxidation of beetle Luciferin to oxyluciferin and light in the presence of ATP. The luminescent signal is proportional to amount of ATP present.
Using the CellTiter-Glo luminescent cell viability assay, the amount of cellular ATP was measured in the lymphoblastoid cell line with complete culture medium following compound treatment for 40 hours. The assay was performed in opaque white Kalypsys 1536-well plates. In the screen, tetraoctylammonium bromide was used as positive control. Library compounds were measured for their ability to cause acute toxicity in the cell line, as reflected by a decrease in intracellular ATP levels, in a concentration-dependent manner. […] AC50 values were determined from concentration-response data modeled with the standard Hill equation.
qHTS protocol for CellTiter Glo lymphoblastoid cellular assay
[Step] [Parameter] [Value] [Description]
1. Reagent; 5 uL; 2500 lymphoblastoid cells/well
2. Time; 5 hr; 37 C incubation
4. Controls; 23 nL; Tetraoctylammonium bromide 6.4pM to 92 uM
5. Time; 40 hr; 37 C incubation
6. Reagent; 5 uL; CellTiter Glo reagent
7. Time; 30 min; Room Temperature
8. Detection; Luminescence; Viewlux plate reader
Keywords: cell viability, cytotoxicity, lymphoblastoid cell line, luminescence, NTPHTS, NTPHTS_NCGC, NIEHS, DSSTox, MLSMR, MLSCN, NIH Roadmap, qHTS, NCGC
Potency means the concentration at half of the fitted maximal effect.

SMILES	Potency
CCCNC(=O)NS(=O)(=O)c1ccc(Cl)cc1	inactive
O=C1NC(=O)C(c2ccccc2)(c2ccccc2)N1	inactive
CC(=O)c1ccc(S(=O)(=O)NC(=O)NC2CCCCC2)cc1	inactive
O=C(O)c1cc(O)c2c(c1)C(=O)c1cccc(O)c1C2=O	inactive
O=c1[nH]cnc2c1ncn2[C@H]1CC[C@@H](CO)O1	inactive
O=C(O)Cc1cccc2ccccc12	inactive
CC/C(=C(\c1ccccc1)c1ccc(OCCN(C)C)cc1)c1ccccc1	50.1 µM (active)
CC(=O)O[C@]1(C(C)=O)CC[C@H]2[C@@H]3C=C(Cl)C4=CC(=O)[C@@H]5C[C@@H]5[C@]4(C)[C@H]3CC[C@@]21C	inactive
CCn1cc(C(=O)O)c(=O)c2ccc(C)nc21	inactive
O=c1c(-c2ccc(O)cc2)coc2cc(O)ccc12	inactive
CCCCC1C(=O)N(c2ccccc2)N(c2ccccc2)C1=O	inactive
CN(C)CCC(c1ccccc1)c1ccccn1 (centres undefined)	inactive
CC1=C(/C=C/C(C)=C/C=C/C(C)=C/C(=O)Nc2ccc(O)cc2)C(C)(C)CCC1	50.1 µM (active)
O=c1c(O)c(-c2ccc(O)cc2)oc2cc(O)cc(O)c12	inactive
